Common to all, as to experiment: NCI-60 one-dose screen, 48 h (100 = growth as untreated, 0 = no growth, -100 = all killed)
Conditions in all cases: 10 µM unless noted

Assay [1] concerns SK-MEL-2 melanoma.
In assay [2] the test system is EKVX NSCLC.
The subject of assay [3] is SN12C renal.
The subject of assay [4] is UO-31 renal.
In assay [5] the test system is TK-10 renal.
In assay [6] the test system is ACHN renal.
The test system of assay [7] is A498 renal.
Assay [8] deals with CCRF-CEM leukemia.
The test system of assay [9] is MOLT-4 leukemia.
Assay [10] deals with SR leukemia.

Compounds without any hit were thinned out: in the full panel of roughly 83,000, 20% have a hit.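 The test compound was applied at a single concentration to cells in 96-well plates for 48 hours, and percent growth was recorded.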 A number with no mark means an inactive call. Activity calls are given as the source filed them. How the source made its calls: active means growth percent below 10; inactive means the rest.

As to `COc1ccc2c(c1)Oc1nc(N)c(C#N)c(N)c1C2Sc1ccc(SC)cc1` (stereo not given), the growth in assay [1] is -25.6% (active); in assay [2], 32.6%; in assay [3] it was 21.7%; in [4] it was 5.13% (active); in assay [5], -16.4% (active); in assay [6], -66.3% (active). For the same compound, the growth was 95.4% in [7], -2.59% (active) in [8], 0.548% (active) in assay [9] and -17.5% (active) in assay [10].

`O=c1[nH]nc(-c2ccccc2)c2sc(NC(=S)Nc3ccc(Cl)cc3)nc12`: the growth in [1] is 85.5%; in [2], 83%; in [3], 103%; in assay [4] it was 84.4%; in [5] it was 96.5%; in [6], 102%. Besides, the growth in [7] was 86%; in [8] it was 99.2%; in assay [9] it was 79.6%; in [10], 91.7%.

For `Nc1ccccc1NS(=O)(=O)c1ccc(Cl)cc1`, the growth in [1] is 93.7%; in assay [2] it was 98.4%; in assay [3], 103%; in [4], 83.9%; in assay [5] it was 90.8%; in assay [6] it was 94.8%. Further, the growth in assay [7] was 81.5%; in assay [8] it was 96.6%; in assay [9], 97.1%; in assay [10] it was 89.6%.

Take `COc1cc2c(cc1OCCCOc1cc3c(cc1OC)C(=O)N1CC(F)(F)C[C@H]1C=N3)N=C[C@@H]1CC(F)(F)CN1C2=O`: the growth is 34.7% in [1]; 49.2% in assay [2]; 35.8% in assay [3]; 30% in assay [4]; 11.3% in assay [5]; 24.7% in assay [6]. Moreover, the growth is -66.6% (active) in assay [7], -33.1% (active) in assay [8], -8.82% (active) in [9] and -12.1% (active) in [10].

With `Nc1ccc(C(=O)Nc2cccc(C(=O)Nc3ccc4c(O)c(N=Nc5ccc(N=Nc6ccc(S(=O)(=O)O)cc6)cc5)c(S(=O)(=O)O)cc4c3)c2)cc1`, the growth is 97.5% in assay [1]; 105% in [2]; 101% in assay [3]; 88.4% in assay [4]; 97.1% in [5]; 106% in assay [6]. The growth in [7] was 107%; in assay [8], 98.5%; in [9], 92.1%; in assay [10], 92.2%.

Take `CN1CCN(S(=O)(=O)O[C@@H]2C(=O)N(c3cc4c5ccccc5ccc4c4ccccc34)[C@H]2c2ccc(F)cn2)CC1`: the growth in assay [1] is 92.8%; in [2] it was 85%; in assay [3], 92.2%; in assay [4], 66.6%; in assay [5], 94.6%; in assay [6], 92.1%. Also, the growth in assay [7] is 80.4%; in [8], 74.8%; in assay [9] it was 66.6%; in assay [10] it was 52.5%.

As for `N#Cc1c(-c2ccc(F)cc2)nc(N=Nc2c(O)[nH]c3ccccc23)nc1N1CCOCC1`, the growth in assay [1] is 105%; in [2], 77.6%; in [3] it was 30.4%; in assay [4] it was 60.4%; in assay [5], 65.4%; in [6], 65.5%. Also, the growth in [7] is 80.8%; in assay [8], 77.4%; in [9] it was 95.3%; in [10], 88.2%.

Take `Cc1ccc2nc3nc4ccc[nH]c4cc3c2c1`: the growth in assay [1] was 113%; in assay [2] it was 56.8%; in [3] it was 105%; in [4], 65.8%; in assay [5], 46.9%; in assay [6], 81.8%. The growth is 124% in [7], 98.9% in [8], 119% in assay [9] and 18.1% in assay [10].

Regarding `O=C1C(Cl)=C(Nc2ccc3c(c2NC2=C(Cl)C(=O)c4ccccc4C2=O)C(=O)c2ccccc2C3=O)C(=O)c2ccccc21`, the growth in assay [1] is 40.8%; in assay [2], 34.5%; in assay [3], 4.99% (active); in assay [4], 23.1%; in [5], 77.3%; in assay [6], 29.2%. The growth in assay [7] is 50.5%; in assay [8] it was 17.8%; in [9], 8.53% (active); in [10] it was 13.3%.

`S=c1ssnc1-c1cc2ccccc2o1`: the growth was 91.2% in assay [1]; 76.6% in [2]; 98.8% in [3]; 52.5% in [4]; 98.4% in assay [5]; 80.3% in [6]. For the same compound, the growth in assay [7] was 103%; in [8] it was 7.9% (active); in [9], 51.1%; in assay [10], 41.6%.

Turning to `N#Cc1c(-c2ccc(F)cc2)nc(N=Nc2c(O)[nH]c3ccc(Cl)cc23)nc1N1CCOCC1`, the growth is 64% in [1]; 72.5% in assay [2]; -9.86% (active) in assay [3]; 6.44% (active) in assay [4]; 11.6% in assay [5]; 14.6% in assay [6]. The growth was 51.2% in assay [7], 58.7% in assay [8], 48.5% in assay [9] and 47% in [10].

With `Cc1cc(Cl)cc(CN(Cc2ccccc2)Cc2c(O)ccc3ccccc23)c1O`, the growth was 91% in assay [1]; 99% in assay [2]; 83.5% in [3]; 62.2% in assay [4]; 110% in assay [5]; 102% in [6]. Besides, the growth in assay [7] is 76.6%; in assay [8], 99.2%; in [9], 104%; in assay [10], 92.9%.

`O=C1CCC23OC(C(O)c4ccccc4N12)C1C(Br)=NOC13` (stereo not given): the growth was 108% in assay [1]; 99.7% in assay [2]; 90.7% in assay [3]; 87.2% in assay [4]; 98.5% in assay [5]; 104% in assay [6]. The growth in assay [7] was 108%; in assay [8] it was 103%; in assay [9], 103%; in assay [10], 102%.

The values are drawn from PubChem BioAssay (NCI).
